# “And” between values parts separate entries of the source, which are not always exact repeats. Identical values can stand only once. A number with no mark means an inactive call. Records with an inconclusive call do not appear. A call without a number means that no potency is given here. The source made the active and inactive calls. Unless noted, the call rests on the fitted dose curve; in most records, active means well fitted curve in the direction sought with a large enough effect in the repeat runs; inconclusive means weak or mixed curves; inactive means no such curve, though single readings can be large; an effect the other way counts as inactive or inconclusive.
# What was measured:
# [1] = qHTS assay for small molecule agonists of the p53 signaling pathway (AID 651631; calls by dose curve; further: nearly all actives have a fitted effect of over 15% in size; further: potency means the concentration at half of the fitted maximal effect)
# Summary of the method: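 Testing took place in human colorectal HCT-116 cells with stable p53RE-driven beta-lactamase. After 16 h of compound exposure at 37 °C, a FRET substrate was added and fluorescence recorded 2 h later.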
# [2] = qHTS assay for small molecules that induce genotoxicity in human embryonic kidney cells expressing luciferase-tagged ATAD5 (AID 651632); further: nearly all actives have a fitted effect of over 15% in size
# Summary of the method: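 A rise in luciferase signal from ATAD5-tagged HEK293T cells marks genetic stress. Cells were exposed to compounds for 16 hr at 37C, 5% CO2, then luciferase was quantified after a 30 min room-temperature incubation with Amplite.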
# [3] = qHTS assay for small molecules that induce genotoxicity in human embryonic kidney cells expressing luciferase-tagged ATAD5 - cell viability (AID 651634; calls by dose curve; further: nearly all actives have a fitted effect of over 25% in size; further: potency means the concentration at half of the fitted maximal effect)
# Summary of the method: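 Cytotoxicity counter-readout: after 15.5 hr compound treatment at 37C, live-cell protease activity in ATAD5-luciferase HEK293T cells measured by CellTiter-Fluor fluorescence, 30 min development at 37C.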
# [4] = qHTS assay for small molecule disruptors of the mitochondrial membrane potential - cell viability (AID 720634; calls by dose curve;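 further: human HepG2 liver cancer cells; series mostly up to about 83 µM; nearly all actives have a fitted effect of over 20% in size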)
# Summary of the method: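 Cytotoxicity was quantified from ATP content by CellTiter-Glo luminescence in the same wells as the MMP dye read-out. HepG2 (2,000 cells/well) were plated overnight and exposed to compounds for 1 hr at 37 C.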
# [5] = qHTS assay to test for compound auto fluorescence at 590 nm (red) in HepG2 cells (AID 720674)
# Summary of the method: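 Seeding: 2,000 HepG2 cells/well, MEM/10% FBS, overnight 37 C. Dosing: compound vs DMSO. Incubation: 1 hr, 37 C, 5% CO2. Read: fluorescence 540 ex/590 em, Rose Bengal sodium as red reference.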
# [6] = qHTS assay to test for compound auto fluorescence at 535 nm (green) in HepG2 cells (AID 720675)
# [7] = qHTS assay to test for compound auto fluorescence at 460 nm (blue) in HEK293 cells (AID 720678)
# Summary of the method: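 HEK293 cells (2,000/well, medium with 10% dialyzed FBS) attached 4-5 hr, then exposed to compound overnight at 37C, 5% CO2. Blue fluorescence read at 405/460 nm, with triamterene as reference fluorophore.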
# [8] = qHTS assay to test for compound auto fluorescence at 590 nm (red) in HEK293 cells (AID 720679)
# Summary of the method: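 HEK293 cells (2,000/well, 10% dialyzed FBS) attached 4-5 hr, then dosed with compound or DMSO and incubated overnight at 37C, 5% CO2. Red fluorescence read at 540/590 nm, Rose Bengal sodium as reference fluorophore.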
# [9] = qHTS assay for small molecule agonists of the p53 signaling pathway - cell viability (AID 651633; calls by dose curve; further: nearly all actives have a fitted effect of over 30% in size; further: potency means the concentration at half of the fitted maximal effect)
# Summary of the method: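 p53RE-bla cells were treated with compound for 16 hours at 37 C. Cytotoxicity was then measured as CellTiter-Glo luminescence after 30 min at room temperature.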
# [10] = qHTS assay for small molecule disruptors of the mitochondrial membrane potential (AID 720635); further: potency means the concentration at half of the fitted maximal effect
# Summary of the method: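 HepG2 cells exposed to compound 1 hr at 37C, then Mito-MPS dye 30 min. Ratio read of aggregate (540/590 nm) versus monomer (490/535 nm) fluorescence.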
SMILES,Potency [1],Potency [2],Potency [3],Potency [4],outcome [5],outcome [6],Potency [7],outcome [8],Potency [9],Potency [10],"fluorescence, % of fluorescein control [6]","fluorescence, % of fluorescent control [8]"
CCCc1ccccc1,inactive,inactive,inactive,inactive,inactive,inactive,inactive,inactive,,,,
O=C(Cl)c1c(Cl)cccc1Cl,,inactive,inactive,inactive,inactive,inactive,inactive,inactive,inactive,inactive,,
CNCC[C@@H](Oc1ccccc1C)c1ccccc1,,inactive,inactive,inactive,inactive,inactive,inactive,inactive,inactive,,,
O=C(O)Cc1cc(I)c(Oc2ccc(O)c(I)c2)c(I)c1,4.52 µM (active) and 24.3 µM (active),,inactive,inactive,inactive,inactive,,,3.59 µM (active) and 43.3 µM (active),68.6 µM (active),,
Oc1ccc(Cc2ccccc2)cc1,,inactive,inactive,inactive,inactive,inactive,inactive,inactive,inactive,14.2 µM (active),,
O=c1[nH]cnc2ccccc12,inactive,,,inactive,,inactive,,,inactive,inactive,,
CN(C)CC[C@@H](c1ccc(Br)cc1)c1ccccn1,,inactive,inactive,inactive,inactive,inactive,inactive,inactive,inactive,inactive,,
O=C(O)C1CCC(C(=O)O)CC1 (centres undefined),inactive,inactive,inactive,inactive,inactive,inactive,inactive,inactive,,,,
CC(C)CCCCCCOC(=O)c1ccc(C(=O)OCCCCCCC(C)C)c(C(=O)OCCCCCCC(C)C)c1,,inactive,inactive,inactive,inactive,inactive,inactive,inactive,inactive,inactive,,
Cc1ccc(O)c([C@H](CCN(C(C)C)C(C)C)c2ccccc2)c1,,inactive,,inactive,inactive,inactive,inactive,inactive,inactive,,,
CCOC(=O)CC(C)C,,inactive,inactive,,inactive,inactive,inactive,inactive,inactive,,,
CN1CCN(C2=Nc3cc(Cl)ccc3Nc3ccccc32)CC1,,inactive,,inactive,inactive,inactive,,inactive,inactive,,,
CCCCCC/C=C/C=O,,inactive,inactive,inactive,inactive,,inactive,inactive,inactive,,,
Cc1cc(C)c(S(=O)(=O)O)cc1N=Nc1cc(S(=O)(=O)O)c2ccccc2c1O,,inactive,48.6 µM (active),inactive,inactive,,inactive,inactive,inactive,,,
C=CC(=O)OCCOC(=O)CCC(=O)O,,inactive,,inactive,,inactive,inactive,inactive,inactive,,,
O=C1CCCCCO1,,inactive,inactive,,inactive,inactive,inactive,,inactive,,,
Cn1sccc1=O,,inactive,inactive,,inactive,,,inactive,inactive,61.1 µM (active),,
O=C(NN1CCCC1)NS(=O)(=O)c1ccc(Cl)cc1,,inactive,,inactive,,inactive,inactive,inactive,inactive,inactive,,
CCOC(=O)C1=C(C)NC(C)=C(C(=O)OC)C1c1cccc([N+](=O)[O-])c1 (centres undefined),,inactive,,,,inactive,inactive,inactive,inactive,26.6 µM (active),,
CC(C)NCC(O)COc1ccc(CC(N)=O)cc1 (centres undefined),,inactive,inactive,inactive,inactive,,inactive,inactive,inactive,,,
c1ccc(OCc2ccc(CCCN3CCOCC3)cc2)cc1,,inactive,inactive,inactive,inactive,inactive,inactive,inactive,inactive,,,
CN(c1nccc(=O)[nH]1)C1CCN(c2nc3ccccc3n2Cc2ccc(F)cc2)CC1,,inactive,inactive,inactive,inactive,inactive,inactive,inactive,inactive,,,
C=C(C)C(=O)OCCOc1ccccc1,,inactive,inactive,inactive,inactive,inactive,inactive,inactive,inactive,,,
N[C@H]1C(O)O[C@H](CO)[C@H](O)[C@@H]1O (some centres undefined),,inactive,inactive,inactive,inactive,inactive,,inactive,inactive,,,
CCCCOc1ccc(CC(=O)NO)cc1,,inactive,9.02 µM (active),inactive,,,,,inactive,,0.007% [at 18.6 µM],0.184% [at 18.6 µM]
O=C(O)Cn1c(C(=O)Nc2nc(-c3ccccc3Cl)cs2)cc2ccccc21,,inactive,,inactive,inactive,inactive,inactive,inactive,inactive,26.6 µM (active),,
CC(=O)O[C@@H]1C(=O)O[C@@H]2[C@H]1OC(=O)[C@@H]2OC(C)=O,,inactive,inactive,,inactive,,,inactive,inactive,,,

# From PubChem BioAssay (Tox21)
